The values below come from PubChem BioAssay AID2685 (National Center for Advancing Translational Sciences (NCATS), 2010).

The whole screen tested about 320,000 compounds, of which about 2,100 (0.66%) were called active. Roughly 53% stayed inconclusive and do not appear here. Calls follow the shape of the dose curve; as a rule, active = well fitted inhibition curve with a large enough effect in the signal ratio, with a control signal flat (not every such curve was filed as active); inconclusive = small, poorly fitted or top-dose-only effect, or effect the other way, or a change in a side signal; inactive = flat fitted curve, though single readings scatter; the % refers to the signal ratio. For the sample, actives were picked, then their nearest neighbours and some compounds at random.
Potency is read from the fitted curve at half-maximal effect.

The experiment is described as follows: qHTS Assay for Lipid Storage Modulators in Drosophila S3 Cells.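 As to cell number change: cells counted by Cell Tracker Red CMTPX staining in the red channel.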 As to lipid storage change, negative = inhibition: % is scaled to controls: 0 for no effect and ±100 for the full control effect. The settings on record: BODIPY lipid droplet fluorescence, 18-24 h, cells fed with added oleic acid; cell number change: measured here: cell count max response; series mostly up to 46.1 µM; lipid storage change, negative = inhibition: at the top concentration. The method, boiled down:
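Drosophila S3 cells loaded with oleic acid (400 uM, as added) and compounds at several concentrations; lipid droplets imaged by 488-nm laser-scanning cytometry, 500–530 nm intensity and object ratio to cell channel. Percent activity normalized to 20 uM Triacsin C.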
In the case of `Cc1ccc(-c2nc3ccccc3[nH]2)cn1`, the “lipid storage change, negative = inhibition” value was -2.7% (inactive) and the cell number change was 10.6%.

Take `COc1ccc([N+](=O)[O-])cc1NC(=O)CSc1nc(C)c(C)c(C)n1`: the “lipid storage change, negative = inhibition” value was 7.69% (inactive) and the cell number change is 1.59%. As for `Cc1cc(Cn2nc(-c3ccccc3)cc2C(=O)NCC2CC2)on1`, the “lipid storage change, negative = inhibition” value is -21.7% (inactive) and the cell number change worked out at -12.8%.

As to `COc1ccccc1/C=C/C(=O)NCc1cccnc1`, the “lipid storage change, negative = inhibition” value is 11.8% (inactive) and the cell number change is -13.8%.

In the case of `Cc1nc2cc(NC(=O)C3COc4ccccc4O3)ccc2s1` (stereo not drawn), the “lipid storage change, negative = inhibition” value was 0.94% (inactive) and the cell number change was 3.18%. As to `CCCc1cc(=O)oc2cc(OCC(=O)NCCc3c[nH]c4ccc(OC)cc34)ccc12`, the Potency was 8.2 µM (active) and the cell number change was -12%.

For the compound `CC(=O)NC12CC3CC(C1)CC(C(=O)OCC(=O)NC(=O)c1cccn1C)(C3)C2`, the “lipid storage change, negative = inhibition” value is -20.7% (inactive) and the cell number change was -12.7%. On the same counts, the results for `Cc1ccc(NC(=O)CSc2nnc(-c3ccncc3)s2)cc1` are 37.9% (inactive) and 5.56%. For `O=C1CC(=O)N(CCc2ccccc2)C(=O)N1CCc1ccccc1` the same measures were 2.21% (inactive) and -9.18%. Consider `O=C(Nc1ccccc1-c1nc2ccccc2[nH]c1=O)c1cccs1`, for which the Potency was 9.2 µM (active) and the cell number change is 7.26%. For `N#Cc1ccc(C[C@@H](NS(=O)(=O)c2ccc(C(=O)O)cc2)C(=O)O)cc1`, the “lipid storage change, negative = inhibition” value was 16.5% (inactive) and the cell number change is 17.7%. `CC(C)C(c1nnnn1Cc1ccco1)N1CCC(C(N)=O)CC1` (stereo not drawn): the “lipid storage change, negative = inhibition” value is -0.139% (inactive) and the cell number change turned out to be -12.1%. For the compound `COc1ccc(/C=C2\SC(=Nc3ccccc3OC)NC2=O)cc1`, the “lipid storage change, negative = inhibition” value was 13% (inactive) and the cell number change is -11.5%.

As to `Cc1ccc(-c2ccc(S(=O)(=O)N3CCCC3)cc2)cc1`, the “lipid storage change, negative = inhibition” value was 14.6% (inactive).

As to `Cc1ccc(C)c(S(=O)(=O)Nc2ccc(C(=O)NCC(c3ccco3)N3CCCCC3)cc2)c1` (stereo not drawn), the “lipid storage change, negative = inhibition” value was -6.69% (inactive) and the cell number change amounted to 16%. Take `NNC(=O)CNC(=O)c1cccc(Br)c1`: the “lipid storage change, negative = inhibition” value was 8.24% (inactive). On the same count and under the same terms, then `Cc1csc(NC(=O)CSC2=NS(=O)(=O)c3cc(F)ccc3N2)n1`, with 27.8% [at 0.0737 µM] (inactive).

With `Cc1ccc(N2CCN(S(=O)(=O)N3CCCCCC3)CC2)cc1Cl`, the “lipid storage change, negative = inhibition” value was 2.16% (inactive) and the cell number change stood at 8.56%. `Cc1ccc(-c2nc(CN3CCCCC3)cc(CN3CCCCC3)c2O)cc1`: the “lipid storage change, negative = inhibition” value is -0.754% (inactive) and the cell number change stood at 4.96%. `Fc1ccc(-n2ncc3c(SCc4cccnc4)ncnc32)cc1`: the Potency is 23.1 µM (active) and the cell number change is -12.6%. `O=C(CSc1ccccc1)NCc1ccco1`: the “lipid storage change, negative = inhibition” value was 6.48% (inactive) and the cell number change is -1.34%. Turning to `COc1ccc(NC2CCCN(C(=O)CSc3ccccn3)C2)cc1OC` (stereo not drawn), the “lipid storage change, negative = inhibition” value is -17.1% (inactive) and the cell number change was found to be -4.53%. Take `CC(=O)Nc1ccc(S(=O)(=O)N2CCCN(S(=O)(=O)c3ccc(NC(C)=O)cc3)CC2)cc1`: the “lipid storage change, negative = inhibition” value is 10.4% (inactive) and the cell number change is -11.8%. For `CCc1ccc(N(CC(=O)NC(C)C)C(=O)CCC(=O)Nc2ccccn2)cc1`, the “lipid storage change, negative = inhibition” value was 13.9% (inactive) and the cell number change was -21%. Turning to `O=C(COc1ccccc1)N1CCNC1=O`, the Potency was 11.6 µM (active) and the cell number change is -10.9%. For the compound `Cc1cccc(N(CC(=O)NC2CC3CCC2C3)S(=O)(=O)c2ccccc2)c1` (stereo not drawn), the Potency is 20.6 µM (active) and the cell number change came to -12.9%. With `COc1ccc(CN2CC(=O)N(c3ccc(C)cc3C)C2=S)cc1OC`, the “lipid storage change, negative = inhibition” value is -6.97% (inactive) and the cell number change was 8.06%. Regarding `O=C(NC1(Cc2ccc(O)cc2)CCCCC1)c1ccccc1`, the Potency is 5.17 µM (active) and the cell number change was -23.1%. As to `O=C(CCC(=O)c1ccc(Cl)cc1)NCc1ccccc1`, the call was inactive and the cell number change is -20.1%.

Consider `O=C(NC1CCN(C(=O)Nc2ccc(F)cc2)CC1)c1ccccc1F`, for which the Potency is 6.51 µM (active). Take `O=C(O)C1CCCN1S(=O)(=O)c1ccccc1` (stereo not drawn): the “lipid storage change, negative = inhibition” value was -1.6% (inactive) and the cell number change was determined as 14%.

For the compound `Cc1cccc(C(=O)NCc2nnc(SCC(=O)Nc3nncs3)n2C)c1`, the “lipid storage change, negative = inhibition” value was 23.4% (inactive) and the cell number change was -2.14%. For `CCC(Sc1nc2ccccc2o1)C(=O)O` (stereo not drawn) the same measures were 1.03% (inactive) and 11.5%. On the same counts, the results for `CC1=[N+](CC(=O)NC(C)(C)C)CCc2ccccc21` are -0.327% (inactive) and -0.377%. For `N#C/C(=C/c1ccc(C(=O)O)cc1)C(=O)Nc1ccccc1`, the “lipid storage change, negative = inhibition” value is -13.8% (inactive).

For the compound `Cc1ccccc1OCc1ccc(C(=O)N2CC(C)OC(C)C2)o1` (stereo not drawn), the Potency was 32.6 µM (active) and the cell number change is 14.8%.

`O=C(CCn1c(=O)[nH]c2ccsc2c1=O)N1CCN(Cc2ccc3c(c2)OCO3)CC1`: the “lipid storage change, negative = inhibition” value was -1.99% (inactive).

With `CC(NC(=O)COC(=O)CNC(=O)c1ccc(-c2ccccc2)cc1)c1ccccc1` (stereo not drawn), the compound was called inactive and the cell number change was 0.973%. As to `O=C(Nc1ccccc1)c1cccc(N2C(=O)C3C4C=CC(C5CC45)C3C2=O)c1` (stereo not drawn), the Potency is 16.4 µM (active) and the cell number change was -4.48%. For the compound `CCCCc1ccc(NC(=O)CSc2nc(=O)n(CCCN3CCOCC3)c3c2CCC3)cc1`, the “lipid storage change, negative = inhibition” value was -5.03% (inactive) and the cell number change amounted to 12.5%. On the same counts, the results for `CC(C)(C)C(=O)CC1(O)C(=O)N(Cc2ccc(Cl)cc2)c2ccccc21` (stereo not drawn) are 2% (inactive) and 7.61%. Take `O=C1c2cc(Cl)ccc2OC2(CCNCC2)C12CC(c1ccccc1)=NO2` (stereo not drawn): the “lipid storage change, negative = inhibition” value is -6.62% (inactive) and the cell number change came out at 8.66%.

Take `Cc1cn(Cc2ccccc2)c(=O)[nH]c1=O`: the “lipid storage change, negative = inhibition” value was -2.22% (inactive) and the cell number change was -5.94%. For the compound `O=C(CCN1CCN(CCO)CC1)Nc1ccc(Br)cc1`, the “lipid storage change, negative = inhibition” value was -8.8% (inactive) and the cell number change turned out to be 0.964%. As to `CCc1n[nH]c(=S)n1/N=C/c1ccc(N(CC)CC)cc1`, the “lipid storage change, negative = inhibition” value is 18.9% (inactive) and the cell number change was -4.64%. For `O=C(COC(=O)C1CCN(c2ccc(C(F)(F)F)cn2)CC1)NCc1ccc(Cl)cc1Cl`, the call was inactive and the cell number change is 7.81%.

With `COc1ccccc1NC(=S)NCc1ccc(Cl)cc1`, the “lipid storage change, negative = inhibition” value is 12.7% (inactive) and the cell number change was 8.81%.
